Calls of active or inactive are those of the source. The calls were made as follows: active = hit-call score of the fitted dose curve at least 0.9, where 1 is the maximum; inactive = score below 0.9.
Assays:
[1] = CEETOX_H295R_11DCORT: CeeTox H295R High-throughput Steroidogenesis Assay for 11-Deoxycortisol (11DCORT) (AID 2283432); conditions: actives raise or lower the signal;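 as to AC50: 11-deoxycortisol secreted into the medium measured by LC-MS/MS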
Procedure, shortened: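 Steroidogenesis in human H295R cells: 48 h chemical exposure after forskolin priming, 11-deoxycortisol measured by LC-MS/MS.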

[2] = CEETOX_H295R_OHPREG: CeeTox H295R High-throughput Steroidogenesis Assay for OH-Pregnenolone (OHPREG) (AID 2283434); conditions: actives raise or lower the signal
Procedure, shortened: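 Hormone levels in spent medium were measured by tandem mass spectrometry following liquid-liquid extraction. Cells (H295R) had been forskolin-stimulated (10 uM, 48 h) before a 48 h chemical exposure at 0.1% DMSO, with activity fitted in both directions against DMSO.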

[3] = CEETOX_H295R_OHPROG: CeeTox H295R High-throughput Steroidogenesis Assay for OH-Progesterone (OHPROG) (AID 2283435); conditions: actives raise or lower the signal
Procedure, shortened: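 H295R adrenal cells prestimulated 48 h with 10 uM forskolin, then exposed 48 h to chemical (0.1% DMSO final). 17alpha-hydroxyprogesterone in medium quantified by HPLC-MS/MS; bidirectional fit versus DMSO, with MTT viability measured in the same wells.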

[4] = CEETOX_H295R_CORTIC: CeeTox H295R High-throughput Steroidogenesis Assay for Corticosterone (CORTIC) (AID 2283437); conditions: actives raise or lower the signal;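 also: corticosterone secreted into medium quantified by mass spectrometry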
Procedure, shortened: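 Corticosterone secreted into medium is measured by reverse-phase HPLC with tandem MS following liquid-liquid extraction. Cells are forskolin-stimulated (10 uM, 48 h) before 48 h test exposure; activity fitted in both directions against DMSO.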

[5] = CEETOX_H295R_CORTISOL: CeeTox H295R High-throughput Steroidogenesis Assay for Cortisol (AID 2283438); conditions: actives raise or lower the signal;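 also: cortisol secreted into medium quantified by LC-MS/MS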
Procedure, shortened: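 Forskolin-primed H295R cells (10 uM, 48 h) treated 48 h with test chemical in 0.1% DMSO. Cortisol in medium quantified by MTBE extraction and HPLC-MS/MS; bidirectional fit vs DMSO, MTT viability in same wells.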

[6] = CEETOX_H295R_DOC: CeeTox H295R High-throughput Steroidogenesis Assay for DOC (AID 2283439); conditions: actives raise or lower the signal
Procedure, shortened: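 H295R cells prestimulated 48 h with 10 uM forskolin, then exposed 48 h to test chemical (0.1% DMSO final). Medium 11-deoxycorticosterone measured by HPLC-MS/MS after MTBE extraction; bidirectional fit vs DMSO, viability checked by MTT in same wells.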

[7] = CEETOX_H295R_PROG: CeeTox H295R High-throughput Steroidogenesis Assay for Progesterone (PROG) (AID 2283442); conditions: actives raise or lower the signal
Procedure, shortened: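 H295R adrenal cells prestimulated 48 h with 10 uM forskolin, then exposed 48 h to test chemical in 0.1% DMSO. Progesterone in medium quantified by HPLC-MS/MS after MTBE extraction; viability checked by MTT in same wells.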

[8] = read-out: Tumor necrosis factor receptor superfamily member 6 (Homo sapiens) (UniProt P25445); test: LTEA_HepaRG_FAS: Life Technologies and Expression Analysis (LTEA) Assay for Fas cell surface death receptor (FAS) using HepaRG (AID 2283447); conditions: mRNA level, 48 h; actives raise or lower the signal
Procedure, shortened: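 FAS transcript level was measured by TaqMan qRT-PCR against three housekeeping genes after 48 h chemical exposure. Cells were HepaRG, 0.5% DMSO vehicle, with a top concentration of 100 uM and half-log dilutions over eight points, in duplicate.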

[9] = read-out: Fatty acid synthase (Homo sapiens) (UniProt P49327); test: LTEA_HepaRG_FASN: Life Technologies and Expression Analysis (LTEA) Assay for Fatty Acid Synthase (FASN) using HepaRG (AID 2283448); conditions: mRNA level, 48 h; actives raise or lower the signal
Procedure, shortened: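 Differentiated HepaRG cells in serum-free induction medium exposed 48 h in duplicate to eight half-log concentrations, top 100 uM, 0.5% DMSO. FASN mRNA by qRT-PCR normalised to ACTB, GAPDH, POLR2A; bidirectional fit versus DMSO.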

[10] = read-out: Cyclin Dependent Kinase Inhibitor 1A (CDKN1A), CDKN1A (gene 1026); test: LTEA_HepaRG_CDKN1A: Life Technologies and Expression Analysis (LTEA) Assay for Cyclin Dependent Kinase Inhibitor 1A (CDKN1A) using HepaRG (AID 2283450); conditions: mRNA level, 48 h; actives raise or lower the signal
Procedure, shortened: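 Differentiated HepaRG cells in serum-free induction medium, exposed 48 h in duplicate to eight half-log concentrations up to 100 uM in 0.5% DMSO. mRNA measured by TaqMan qRT-PCR, normalized to ACTB, GAPDH, POLR2A; bidirectional fit versus DMSO.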

[11] = read-out: Cyclin D1 (CCND1), CCND1 (gene 595); test: LTEA_HepaRG_CCND1: Life Technologies and Expression Analysis (LTEA) Assay for Cyclin D1 (CCND1) using HepaRG (AID 2283451); conditions: mRNA level, 48 h; actives raise or lower the signal
Procedure, shortened: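 Differentiated HepaRG cells exposed 48 h in serum-free induction medium to eight half-log concentrations from 100 uM top, 0.5% DMSO, duplicates. CCND1 mRNA measured by Fluidigm TaqMan qRT-PCR, normalised to ACTB, GAPDH, POLR2A; bidirectional fit.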

[12] = read-out: catalase (CAT), CAT (gene 847); test: LTEA_HepaRG_CAT: Life Technologies and Expression Analysis (LTEA) Assay for catalase (CAT) using HepaRG (AID 2283452); conditions: mRNA level, 48 h; actives raise or lower the signal;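 as to AC50: TaqMan qRT-PCR signal normalized to ACTB GAPDH and POLR2A housekeeping genes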
Procedure, shortened: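 Expression of CAT was quantified by TaqMan qRT-PCR with ACTB/GAPDH/POLR2A normalization after 48 h chemical exposure of HepaRG. Eight-point half-log series, top 100 uM, in 0.5% DMSO; gain or loss fitted against vehicle.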

[13] = read-out: flavin-containing dimethylaniline monooxygenases 3 (FMO3), FMO3 (gene 2328); test: LTEA_HepaRG_FMO3: Life Technologies and Expression Analysis (LTEA) Assay for flavin-containing dimethylaniline monooxygenases 3 (FMO3) using HepaRG (AID 2283453); conditions: mRNA level, 48 h; actives raise or lower the signal
Procedure, shortened: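 Differentiated HepaRG cells in serum-free induction medium, exposed 48 h in duplicate to 8 half-log concentrations up to 100 uM in 0.5% DMSO. FMO3 mRNA by qRT-PCR, normalized to ACTB, GAPDH, POLR2A; bidirectional fit vs DMSO.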

[14] = read-out: Cytochrome P450 (CYP1A1), CYP1A1 (gene 1543); test: LTEA_HepaRG_CYP1A1: Life Technologies and Expression Analysis (LTEA) Assay for Cytochrome P450 (CYP1A1) using HepaRG (AID 2283454); conditions: mRNA level, 48 h; actives raise or lower the signal
Procedure, shortened: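 Differentiated human HepaRG cells, after 48 h plating, exposed in duplicate for 48 h in serum-free induction medium to 8 half-log concentrations up to 100 uM in 0.5% DMSO. CYP1A1 mRNA by qRT-PCR, normalized to ACTB/GAPDH/POLR2A; bidirectional fit versus DMSO.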

[15] = read-out: CFLAR gene, CFLAR (gene 8837); test: LTEA_HepaRG_CFLAR: Life Technologies and Expression Analysis (LTEA) Assay for CFLAR gene using HepaRG (AID 2283455); conditions: mRNA level, 48 h; actives raise or lower the signal
Procedure, shortened: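 HepaRG, 48 h exposure, 8-pt conc-response (100 uM top, half-log), 0.5% DMSO vehicle, duplicates. CFLAR expression by qRT-PCR; ACTB/GAPDH/POLR2A normalization; gain or loss fit vs DMSO baseline.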

[16] = read-out: Forkhead box O1 (FOXO1), FOXO1 (gene 2308); test: LTEA_HepaRG_FOXO1: Life Technologies and Expression Analysis (LTEA) Assay for Forkhead box O1 (FOXO1) using HepaRG (AID 2283456); conditions: mRNA level, 48 h; actives raise or lower the signal
Procedure, shortened: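 Readout is FOXO1 transcript level by multiplexed qRT-PCR against three housekeeping genes, curve-fitted in both directions relative to 0.5% DMSO vehicle. Human HepaRG cultures received chemicals for 48 h, up to 100 uM in half-log steps.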

[17] = read-out: Cyclin D2 (CCND2), CCND2 (gene 894); test: LTEA_HepaRG_CCND2: Life Technologies and Expression Analysis (LTEA) Assay for Cyclin D2 (CCND2) using HepaRG (AID 2283449); conditions: mRNA level, 48 h; actives raise or lower the signal
Procedure, shortened: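 Read-out is CCND2 mRNA level measured by qRT-PCR in human HepaRG liver cells and normalised to three housekeeping genes. Chemicals were applied for 48 h at up to 100 uM, with gain or loss fitted relative to 0.5% DMSO.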

[18] = CEETOX_H295R_ANDR: CeeTox H295R High-throughput Steroidogenesis Assay for Androstenedione (ANDR) (AID 2283436); conditions: actives raise or lower the signal
Procedure, shortened: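 Read-out is androstenedione secreted into medium, measured by tandem mass spectrometry after liquid-liquid extraction. Cells were H295R, dosed for 48 h per modified OECD 456; activity fitted in both directions relative to DMSO.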

[19] = CEETOX_H295R_ESTRADIOL: CeeTox H295R High-throughput Steroidogenesis Assay for Estradiol (AID 2283440); conditions: actives raise or lower the signal;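 also: estradiol secreted into medium quantified by LC-MS/MS after dansyl derivatisation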
Procedure, shortened: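 H295R cells pre-stimulated 48 h with 10 uM forskolin, then exposed 48 h to chemical in 0.1% DMSO. Medium estradiol quantified by MTBE extraction, dansyl derivatisation and HPLC-MS/MS; bidirectional fit versus DMSO; MTT viability required >/=70%.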

[20] = CEETOX_H295R_ESTRONE: CeeTox H295R High-throughput Steroidogenesis Assay for Estrone (AID 2283441); conditions: actives raise or lower the signal;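 also: estrone secreted into medium measured by LC-MS/MS after dansyl derivatization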
Procedure, shortened: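 H295R cells prestimulated 48 h with 10 uM forskolin, then exposed 48 h to chemicals in 0.1% DMSO final; estrone in medium extracted with MTBE, dansyl-derivatized, quantified by HPLC-MS/MS; bidirectional fitting versus DMSO, viability by MTT.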

Measured: AC50

Fatty acid synthase (Homo sapiens), sequence (P49327 whole entry, looked up): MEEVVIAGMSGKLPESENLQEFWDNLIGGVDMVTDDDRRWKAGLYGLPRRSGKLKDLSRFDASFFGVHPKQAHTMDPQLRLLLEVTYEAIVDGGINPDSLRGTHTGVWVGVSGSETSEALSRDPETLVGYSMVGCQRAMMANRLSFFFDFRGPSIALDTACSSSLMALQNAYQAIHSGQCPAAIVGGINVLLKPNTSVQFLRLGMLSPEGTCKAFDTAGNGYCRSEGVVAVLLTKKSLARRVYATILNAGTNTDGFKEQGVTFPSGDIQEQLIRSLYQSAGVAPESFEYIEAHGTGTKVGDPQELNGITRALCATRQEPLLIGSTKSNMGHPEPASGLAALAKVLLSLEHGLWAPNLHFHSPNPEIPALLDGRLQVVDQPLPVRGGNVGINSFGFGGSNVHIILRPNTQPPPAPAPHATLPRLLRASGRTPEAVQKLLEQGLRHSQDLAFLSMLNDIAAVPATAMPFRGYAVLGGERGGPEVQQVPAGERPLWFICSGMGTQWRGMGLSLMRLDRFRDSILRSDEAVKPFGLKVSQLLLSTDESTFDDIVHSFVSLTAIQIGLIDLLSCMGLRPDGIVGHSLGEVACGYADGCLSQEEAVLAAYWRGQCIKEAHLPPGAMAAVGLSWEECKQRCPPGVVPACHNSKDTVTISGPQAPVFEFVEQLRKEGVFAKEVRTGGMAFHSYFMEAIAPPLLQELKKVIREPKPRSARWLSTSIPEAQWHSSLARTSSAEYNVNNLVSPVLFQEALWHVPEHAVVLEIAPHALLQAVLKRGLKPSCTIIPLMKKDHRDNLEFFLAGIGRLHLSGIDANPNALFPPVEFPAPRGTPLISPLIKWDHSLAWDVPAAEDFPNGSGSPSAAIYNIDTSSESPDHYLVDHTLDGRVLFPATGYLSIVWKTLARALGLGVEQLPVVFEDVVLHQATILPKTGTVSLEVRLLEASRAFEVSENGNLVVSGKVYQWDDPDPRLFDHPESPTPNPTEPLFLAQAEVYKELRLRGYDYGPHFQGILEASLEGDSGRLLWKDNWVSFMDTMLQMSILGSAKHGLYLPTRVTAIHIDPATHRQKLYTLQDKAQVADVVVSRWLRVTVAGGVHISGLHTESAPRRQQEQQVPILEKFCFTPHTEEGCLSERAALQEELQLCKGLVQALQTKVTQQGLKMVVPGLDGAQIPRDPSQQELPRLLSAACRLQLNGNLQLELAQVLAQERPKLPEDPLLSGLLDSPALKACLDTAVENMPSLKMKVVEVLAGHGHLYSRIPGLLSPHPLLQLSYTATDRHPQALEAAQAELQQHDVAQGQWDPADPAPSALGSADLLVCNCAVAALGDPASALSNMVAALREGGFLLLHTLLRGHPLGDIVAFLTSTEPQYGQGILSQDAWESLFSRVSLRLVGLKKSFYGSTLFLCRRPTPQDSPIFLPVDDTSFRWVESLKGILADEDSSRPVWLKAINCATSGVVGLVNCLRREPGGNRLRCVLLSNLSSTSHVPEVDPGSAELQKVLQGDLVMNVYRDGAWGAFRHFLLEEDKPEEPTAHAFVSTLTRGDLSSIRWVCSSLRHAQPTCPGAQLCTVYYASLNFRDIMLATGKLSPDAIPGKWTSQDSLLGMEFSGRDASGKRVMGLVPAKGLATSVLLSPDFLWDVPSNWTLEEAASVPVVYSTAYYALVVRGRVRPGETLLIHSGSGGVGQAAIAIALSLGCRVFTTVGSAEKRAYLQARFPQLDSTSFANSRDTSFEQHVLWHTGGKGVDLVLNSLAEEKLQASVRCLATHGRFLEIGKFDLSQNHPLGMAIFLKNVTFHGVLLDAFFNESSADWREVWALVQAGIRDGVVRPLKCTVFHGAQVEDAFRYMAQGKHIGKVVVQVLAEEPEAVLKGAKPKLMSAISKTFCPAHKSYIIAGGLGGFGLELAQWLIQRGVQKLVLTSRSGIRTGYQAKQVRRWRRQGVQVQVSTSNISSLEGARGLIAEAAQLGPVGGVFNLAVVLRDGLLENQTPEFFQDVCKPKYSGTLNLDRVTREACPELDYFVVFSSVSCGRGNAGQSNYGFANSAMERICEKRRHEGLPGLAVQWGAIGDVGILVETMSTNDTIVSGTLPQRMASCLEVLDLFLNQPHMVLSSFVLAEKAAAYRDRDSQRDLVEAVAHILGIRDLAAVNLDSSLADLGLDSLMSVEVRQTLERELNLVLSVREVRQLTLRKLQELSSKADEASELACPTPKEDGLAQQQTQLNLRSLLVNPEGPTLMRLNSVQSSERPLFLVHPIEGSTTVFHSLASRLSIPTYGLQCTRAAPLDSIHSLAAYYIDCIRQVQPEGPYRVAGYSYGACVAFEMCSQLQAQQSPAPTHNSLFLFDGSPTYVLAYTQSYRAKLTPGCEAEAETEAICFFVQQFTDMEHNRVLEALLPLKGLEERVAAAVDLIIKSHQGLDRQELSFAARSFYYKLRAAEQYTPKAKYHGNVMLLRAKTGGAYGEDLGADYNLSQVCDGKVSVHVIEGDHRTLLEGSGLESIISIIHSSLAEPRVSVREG

COc1cccc(O)c1
inactive: [1] | [2] | [3] | [4] | [5] | [6] | [7]

O=C1NS(=O)(=O)c2ccccc21
inactive: [8] | [9] | [10] | [11] | [12] | [13] | [15] | [16]
active: [14] 73.2 µM

CCCCCC(C)OC(=O)COc1ccc(Cl)c2cccnc12 (centres undefined)
active: [1] 18.7 µM | [5] 34.9 µM
inactive: [2] | [3] | [4] | [6] | [7]

CCCCCCCCCCCCCCC
active: [14] 50 µM
inactive: [8] | [9] | [17] | [10] | [11] | [12] | [13] | [15] | [16]

N=C(N)c1ccc(OCCCCCOc2ccc(C(=N)N)cc2)cc1
inactive: [17] | [11] | [14]
active: [8] 4.23 µM | [10] 10.1 µM | [12] 6.7 µM | [13] 6.68 µM | [15] 30.5 µM | [16] 43.8 µM

c1cc[nH]c1
inactive: [1] | [2] | [3] | [18] | [4] | [5] | [6] | [7]

Oc1cc2ccccc2cc1O
inactive: [1] | [2] | [3] | [18] | [4] | [5] | [6] | [19] | [20] | [7]

O=C(c1ccccc1)c1ccccc1
inactive: [8] | [9] | [17] | [10] | [11] | [12] | [13] | [15] | [16]
